# Where “and” joins values, the source holds several entries; their conditions need not be identical. Equal entries are not always repeated. In all, about 5,500 compounds went through this assay and about 2,000 (36%) were called active. Roughly 18% stayed inconclusive and do not appear here. The list shows a part of the results. Values without a mark were called inactive. Cut-off read from the data, not from the text of the source: active = normalized growth mostly below about 0.91 (no sharp cut-off); inconclusive = no clear call, values can overlap the other calls; inactive = mostly above about 0.92.
# Test: chemical genetic growth profiling, strain panel (AID 1159580);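 note: tested at 20 µM; growth read once vehicle control cultures reached saturation at 30 °C; 1 = growth at the plate median or of vehicle wells; lower values mean less growth of the strain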
# Settings: S. cerevisiae deletion strains, growth OD
structure (smiles),measurement,setting,value
CN[C@@H]1[C@@H](O[C@H]2O[C@H](CO)[C@@H](N)[C@H](O)[C@H]2O)O[C@H]2C[C@@H](N)[C@H](O[C@H]3[C@H](O)[C@@H](O)[C@H](N)C[C@@H]3N)O[C@@H]2[C@@H]1O,normalized growth,"locus YAL013W, strain DEP1, stronger effect = lower value",1.01
same,normalized growth,"locus YAL021C, strain ccr4, stronger effect = lower value",1.01
same,normalized growth,"locus YAL026C, strain drs2, stronger effect = lower value",0.995
same,normalized growth,"locus YAL030W, strain snc1, stronger effect = lower value",1.01
same,normalized growth,"locus YBL061C, strain skt5, stronger effect = lower value",1
same,normalized growth,"locus YBR009C, strain hhf1, stronger effect = lower value",1.01
same,normalized growth,"locus YBR021W, strain FUR4, stronger effect = lower value",1.01
same,normalized growth,"locus YBR023C, strain chs3, stronger effect = lower value",1.01
same,normalized growth,"locus YBR171W, strain sec66, stronger effect = lower value",1.01
same,normalized growth,"locus YBR229C, strain ROT2, stronger effect = lower value",1.02
same,normalized growth,"locus YBR231C, strain swc5, stronger effect = lower value",1.02
same,normalized growth,"locus YBR279W, strain paf1, stronger effect = lower value",1
same,normalized growth,"locus YCL011C, strain gbp2, stronger effect = lower value",1.01
same,normalized growth,"locus YCL016C, strain dcc1, stronger effect = lower value",0.994
same,normalized growth,"locus YCL029C, strain bik1, stronger effect = lower value",1.01
same,normalized growth,"locus YCL069W, strain vba3, stronger effect = lower value",1.02
same,normalized growth,"locus YCR088W, strain abp1, stronger effect = lower value",1.01
same,normalized growth,"locus YDL005C, strain med2, stronger effect = lower value",0.995
same,normalized growth,"locus YDL035C, strain GPR1, stronger effect = lower value",1.03
same,normalized growth,"locus YDL074C, strain BRE1, stronger effect = lower value",0.984
same,normalized growth,"locus YDL101C, strain DUN1, stronger effect = lower value",1
same,normalized growth,"locus YDL134C, strain PPH21, stronger effect = lower value",0.999
same,normalized growth,"locus YDL185W, strain tfp1, stronger effect = lower value",0.992
same,normalized growth,"locus YDL192W, strain arf1, stronger effect = lower value",1.01
same,normalized growth,"locus YDR001C, strain nth1, stronger effect = lower value",1.01
same,normalized growth,"locus YDR069C, strain doa4, stronger effect = lower value",1.03
same,normalized growth,"locus YDR101C, strain arx1, stronger effect = lower value",1.01
same,normalized growth,"locus YDR137W, strain rgp1, stronger effect = lower value",0.702 (active)
same,normalized growth,"locus YDR150W, strain NUM1, stronger effect = lower value",1.01
same,normalized growth,"locus YDR159W, strain sac3, stronger effect = lower value",1.02
same,normalized growth,"locus YDR162C, strain NBP2, stronger effect = lower value",1
same,normalized growth,"locus YDR195W, strain ref2",1.01
same,normalized growth,"locus YDR297W, strain sur2, stronger effect = lower value",1.01
same,normalized growth,"locus YDR318W, strain mcm21, stronger effect = lower value",1.03
same,normalized growth,"locus YDR334W, strain swr1, stronger effect = lower value",0.993
same,normalized growth,"locus YDR335W, strain msn5, stronger effect = lower value",1.01
same,normalized growth,"locus YDR388W, stronger effect = lower value",1.02
same,normalized growth,"locus YDR392W, strain spt3, stronger effect = lower value",0.921
same,normalized growth,"locus YDR502C, strain sam2, stronger effect = lower value",0.982
same,normalized growth,"locus YEL003W, strain gim4, stronger effect = lower value",1
same,normalized growth,"locus YEL037C, strain rad23, stronger effect = lower value",1
same,normalized growth,"locus YEL061C, strain CIN8 (second series), stronger effect = lower value",0.999
same,normalized growth,"locus YEL061C, strain CIN8, stronger effect = lower value",1.01
same,normalized growth,"locus YER015W, strain faa2, stronger effect = lower value",1.02
same,normalized growth,"locus YER016W, strain bim1, stronger effect = lower value",1.01
same,normalized growth,"locus YER110C, stronger effect = lower value",1.01
same,normalized growth,"locus YER111C, strain swi4, stronger effect = lower value",1.01
same,normalized growth,"locus YER155C, strain BEM2 (second series), stronger effect = lower value",0.936
same,normalized growth,"locus YER155C, strain BEM2, stronger effect = lower value",1.01
same,normalized growth,"locus YER167W, strain BCK2, stronger effect = lower value",1.03
same,normalized growth,"locus YFR010W, strain ubp6, stronger effect = lower value",1.02
same,normalized growth,"locus YGL078C, strain dbp3, stronger effect = lower value",1
same,normalized growth,"locus YGL086W, strain mad1, stronger effect = lower value",1.01
same,normalized growth,"locus YGL167C, strain pmr1, stronger effect = lower value",1.01
same,normalized growth,"locus YGL173C, strain kem1, stronger effect = lower value",1.01
same,normalized growth,"locus YGL227W, strain vid30, stronger effect = lower value",0.998
same,normalized growth,"locus YGL240W, strain doc1, stronger effect = lower value",1.01
same,normalized growth,"locus YGL248W, strain PDE1, stronger effect = lower value",1
same,normalized growth,"locus YGL253W, strain hxk2, stronger effect = lower value",1
same,normalized growth,"locus YGR078C, strain PAC10, stronger effect = lower value",0.99
same,normalized growth,"locus YGR135W, strain pre9, stronger effect = lower value",0.978
same,normalized growth,"locus YGR229C, strain SMI1, stronger effect = lower value",1.01
same,normalized growth,"locus YGR252W, strain gcn5, stronger effect = lower value",0.989
same,normalized growth,"locus YHR013C, strain ard1, stronger effect = lower value",1.07
same,normalized growth,"locus YHR027C, strain rpn1, stronger effect = lower value",1
same,normalized growth,"locus YHR030C, strain SLT2, stronger effect = lower value",1.01 and 0.961
same,normalized growth,"locus YHR079C, strain IRE1 (second series), stronger effect = lower value",0.998
same,normalized growth,"locus YHR079C, strain IRE1, stronger effect = lower value",0.962
same,normalized growth,"locus YHR094C, strain hxt1, stronger effect = lower value",1.01
same,normalized growth,"locus YHR129C, strain ARP1, stronger effect = lower value",1.01
same,normalized growth,"locus YHR142W, strain chs7, stronger effect = lower value",0.977
same,normalized growth,"locus YHR200W, strain rpn10, stronger effect = lower value",1
same,normalized growth,"locus YIL066C, strain RNR3, stronger effect = lower value",1.01
same,normalized growth,"locus YIL073C, strain SPO22, stronger effect = lower value",1.04
same,normalized growth,"locus YIL125W, strain kgd1, stronger effect = lower value",1
same,normalized growth,"locus YIR030C, strain dcg1, stronger effect = lower value",1
same,normalized growth,"locus YJL092W, strain hpr5, stronger effect = lower value",1.01
same,normalized growth,"locus YJL095W, strain BCK1 (second series), stronger effect = lower value",1.01
same,normalized growth,"locus YJL095W, strain BCK1, stronger effect = lower value",0.987 and 0.964
same,normalized growth,"locus YJL115W, strain asf1, stronger effect = lower value",0.991
same,normalized growth,"locus YJL129C, strain trk1, stronger effect = lower value",1.01
same,normalized growth,"locus YJL134W, strain LCB3, stronger effect = lower value",1.01
same,normalized growth,"locus YJL154C, strain vps35, stronger effect = lower value",1.01
same,normalized growth,"locus YJL164C, strain tpk1, stronger effect = lower value",0.975
same,normalized growth,"locus YJL166W, strain qcr8, stronger effect = lower value",1.03
same,normalized growth,"locus YJL168C, strain set2, stronger effect = lower value",1
same,normalized growth,"locus YJL187C, strain SWE1 (second series), stronger effect = lower value",0.995
same,normalized growth,"locus YJL187C, strain SWE1, stronger effect = lower value",1.01
same,normalized growth,"locus YJR043C, strain POL32, stronger effect = lower value",1.03
same,normalized growth,"locus YJR066W, strain TOR1, stronger effect = lower value",0.911
same,normalized growth,"locus YJR075W, strain HOC1, stronger effect = lower value",0.977

# Reference: PubChem BioAssay AID1159580 (chemical genetic matrix, 2015)
